Hits are enriched below; roughly 6.3% of the tested compounds scored in any of these assays.
tim23-1 inh: growth inhibitors of tim23-1 mutant yeast | inhibition, % at 20 µM | S. cerevisiae tim23-1 growth, BacTiter-Glo luminescence, 24 h | hit rate 1.3% among 330,000;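 active = growth inhibition of the mutant yeast at or above 50%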;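 also: temperature-sensitive mutant grown at 25 °C; plate controls were DMSO-treated mutant yeast for no effect and medium wells lacking yeast for full effect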
MPTP block: inhibitors of mitochondrial permeability transition pore. AID 602449. inhibition, % at 10 µM. isolated mouse mitochondria, Ca2+ swelling absorbance, 30 min. hit rate 1.4% among 360,000;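 active = inhibition of 50% or more, scaled per plate between neutral and stimulator controls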;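 also: 0% = DMSO wells given calcium and 100% = 1 mM EGTA wells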
tim10-1 inh: growth inhibitors of tim10-1 mutant yeast | S. cerevisiae tim10-1 ts strain growth, BacTiter-Glo, 24 h | inhibition, % at 20 µM | hit rate 2.2% among 330,000 | AID 463190;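 active = inhibition of at least 40%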;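 also: mutant grown at 25 °C; 0% = DMSO wells with yeast and 100% = wells holding no yeast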
TIM10 inh: inhibits growth of TIM10 yeast strain | S. cerevisiae TIM10 strain growth, BacTiter-Glo luminescence, 24 h | hit rate 1.4% among 330,000 | inhibition, % at 10 µM;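 active = inhibition of 40% or more at the single tested concentration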;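 also: wild-type TIM10 isogenic control strain grown at permissive 25 °C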
Mdm2-MdmX inh: disrupts the human Mdm2-MdmX interaction. O15151+Q00987. SaOS-2 split-luciferase Mdm2/MdmX complementation, luminescence. inhibition, % at 8 µM. hit rate 3% among 330,000;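 active = inhibition of at least 50% at 8 µM in the primary screen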
Target sequence (O15151 whole entry, looked up): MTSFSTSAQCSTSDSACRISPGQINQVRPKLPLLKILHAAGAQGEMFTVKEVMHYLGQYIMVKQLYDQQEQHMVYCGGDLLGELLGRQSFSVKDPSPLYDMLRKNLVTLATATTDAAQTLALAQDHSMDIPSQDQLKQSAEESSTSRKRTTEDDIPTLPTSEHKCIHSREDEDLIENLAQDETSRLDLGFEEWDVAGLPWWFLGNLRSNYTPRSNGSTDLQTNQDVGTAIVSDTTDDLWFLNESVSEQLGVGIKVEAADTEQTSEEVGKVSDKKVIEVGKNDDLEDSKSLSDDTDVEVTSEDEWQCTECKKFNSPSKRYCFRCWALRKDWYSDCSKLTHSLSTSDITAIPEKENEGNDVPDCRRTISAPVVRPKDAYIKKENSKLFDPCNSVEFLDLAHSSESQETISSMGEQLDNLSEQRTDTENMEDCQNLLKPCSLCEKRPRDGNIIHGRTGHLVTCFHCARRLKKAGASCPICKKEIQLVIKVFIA
Target sequence (Q00987 whole entry, looked up): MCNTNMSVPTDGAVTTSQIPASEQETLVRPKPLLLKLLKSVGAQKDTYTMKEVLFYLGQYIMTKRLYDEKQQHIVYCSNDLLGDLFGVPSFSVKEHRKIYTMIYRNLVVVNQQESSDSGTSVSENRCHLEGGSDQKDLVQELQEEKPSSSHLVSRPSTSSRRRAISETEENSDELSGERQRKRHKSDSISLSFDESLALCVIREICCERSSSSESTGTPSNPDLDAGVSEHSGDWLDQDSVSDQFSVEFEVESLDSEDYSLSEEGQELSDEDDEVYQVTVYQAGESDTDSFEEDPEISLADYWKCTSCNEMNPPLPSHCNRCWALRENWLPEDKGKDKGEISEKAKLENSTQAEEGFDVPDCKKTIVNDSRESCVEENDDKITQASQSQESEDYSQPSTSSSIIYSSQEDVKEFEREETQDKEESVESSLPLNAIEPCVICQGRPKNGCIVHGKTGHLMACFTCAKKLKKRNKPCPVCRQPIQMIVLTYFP
tim10-1 conf: tim10-1 yeast growth inhibition, confirmed; shares compounds with tim10-1 inh; S. cerevisiae tim10-1 ts strain growth, BacTiter-Glo, 24 h; inhibition, % at 20 µM; hit rate 56% among 7,400; AID 463213;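 active = inhibition of yeast growth at or above a set limit in either of two repeat tests at 20 µM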;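 also: tim10-1 mutant grown at permissive 25 °C to find synthetic lethal compounds; 0% = DMSO yeast wells and 100% = medium wells without yeast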
TIM10 conf: confirmation of TIM10 yeast growth inhibitors. AID 463215. S. cerevisiae tim10 strain growth, BacTiter-Glo luminescence, 24 h. inhibition, % at 10 µM. shares compounds with TIM10 inh. hit rate 63% among 4,600;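 active = inhibition of yeast growth at or above a set limit in either of two replicates at 10 µM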;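 also: this counterscreen used the strain with wild-type TIM10; 0% = yeast with DMSO and 100% = medium wells lacking yeast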
tim23-1 conf: tim23-1 yeast growth inhibition, confirmed | shares compounds with tim23-1 inh | S. cerevisiae tim23-1 growth, BacTiter-Glo luminescence, 24 h | inhibition, % at 20 µM | hit rate 83% among 4,400 | AID 463218;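 active = inhibition above about 39% in either of two replicate wells at 20 µM, limit read from the data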;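 also: temperature-sensitive tim23-1 mutant grown at 25 °C; 0% = DMSO wells with yeast and 100% = medium wells without yeast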
Starred values were filed as active, the others as inactive; / = no result shown.

SMILES | tim23-1 inh | MPTP block | tim10-1 inh | TIM10 inh | Mdm2-MdmX inh | tim10-1 conf | TIM10 conf | tim23-1 conf
Cc1ccc(/C(N)=N/OC(=O)CCC2CCCC2)cc1 | 71.6* | 0.2 | 57.9* | 63.4* | -34.2 | 46.5* | 75.3* | 55.2*
O=C(c1cccc(Br)c1)c1conc1C(=O)c1ccco1 | 54.4* | -0.1 | 48.1* | 42.5* | 6.0 | 44.0* | 38.0* | 58.5*
Fc1ccccc1CNC(=S)NCc1ccc(Cl)cc1 | 36.8 | 34.6 | 31.0 | 25.5 | 4.4 | / | / | /
O=C(NCC1CC1)c1ccc2c3n(nc2c1)-c1ccc(Cl)cc1CO3 | 67.4* | 0.2 | 47.7* | 53.8* | -65.0 | 34.7* | 57.4* | 53.5*
Cc1ccc(N(CC(=O)NC(C)C)C(=O)CCC(=O)Nc2ccccn2)c(C)c1 | / | -0.8 | / | / | / | / | / | /
Cc1cc(N/N=C/c2cccc([N+](=O)[O-])c2)nc(-n2nc(C)cc2C)n1 | 15.2 | 0.9 | 39.9 | 29.8 | 15.2 | / | / | /
Cc1ccc(Nc2cc(C)nn2-c2nc(C)cc(C)n2)cc1 | 53.4* | 1.8 | 47.4* | 44.3* | 32.0 | 25.4 | -24.5 | 47.2*
Fc1cccc(-c2cc3nc(-c4ccccc4)cc(N4CCC5(CC4)OCCO5)n3n2)c1 | 20.8 | -0.1 | 20.9 | 15.4 | 26.3 | / | / | /
CSc1nnc2c3cc(F)ccc3n(C)c2n1 | 51.5* | 0.6 | 47.8* | 77.0* | 10.2 | 61.0* | 80.8* | 50.5*
COc1cccc(C(=O)NC(=S)Nc2ccccc2N2CCOCC2)c1 | 53.3* | -1.1 | 44.1* | 39.2 | 43.8 | 30.1* | / | 45.7*
Cc1cccn2c(=O)c3cc(C(=O)NCc4ccco4)c(=N)n(CCc4ccccc4)c3nc12 | 10.8 | 2.9 | 9.4 | -8.4 | 11.3 | / | / | /
CCOC(=O)c1ccc(NC(=O)Nc2ncc(Cl)cc2Cl)cc1 | 56.3* | / | 70.1* | 76.1* | 7.4 | 77.5* | 76.4* | 68.7*
N/C(Cc1ccc([N+](=O)[O-])cc1)=N\OC(=O)CC1CCCCC1 | 79.2* | -1.1 | 64.9* | 86.1* | 27.3 | 64.0* | 91.7* | 82.8*
O=C(/C=C/c1ccc(F)cc1)c1cc(Br)ccc1O | 50.2* | 4.0 | 45.1* | 52.9* | -18.2 | 71.0* | 70.0* | 22.4
O=C(Nc1nc(-c2ccco2)c(-c2ccco2)s1)C1CCC1 | 65.7* | 1.6 | 44.6* | 46.0* | 17.4 | 58.8* | 48.5* | 59.5*
COc1ccc(-c2cn[nH]c2-c2ccc(O)cc2O)cc1OC | 1.4 | 0.0 | 0.4 | 10.7 | 34.6 | / | / | /
Nc1ncnc2c1ncn2[C@@H]1O[C@H](CNCc2ccc(-n3cccn3)cc2)[C@@H](O)[C@H]1O | 12.3 | 0.7 | 5.7 | 20.3 | -29.3 | / | / | /
O=C1N2c3ccccc3CCc3cccc(c32)C1(O)C(F)(F)F (stereo unspecified) | 50.5* | 2.4 | 47.2* | 29.6 | 3.4 | 43.5* | / | 54.8*
COC(=O)c1ccc2c(c1O)C(=O)c1ccccc1C2=O | 76.5* | 0.3 | 80.0* | 91.5* | 5.4 | 75.0* | 91.3* | 81.9*
O=C(COC(=O)c1ccc2c(c1)OCCO2)NCc1ccc(Cl)cc1 | / | 1.1 | / | / | / | / | / | /
O=C(Nc1ccccc1)Nc1ccccc1 | / | -0.4 | / | / | / | / | / | /
COCCNC(=O)c1cc2c(c(-c3cccc(-c4cc5ccccc5o4)c3)n1)[C@@H](CCO)N(S(=O)C(C)(C)C)C2 (stereo partly specified) | / | -0.3 | / | / | / | / | / | /
Cn1c(=O)c2[nH]c(C=Cc3ccc4c(c3)OCO4)nc2n(C)c1=O | / | -3.2 | / | / | / | / | / | /
CC1CCN(c2cc(N)c(Cl)cc2[N+](=O)[O-])CC1 | 71.6* | 1.5 | 52.0* | 41.4* | -1.8 | 37.1* | -12.3 | 65.2*
O=C(NC(=S)Nc1ccccc1Br)C1CCC1 | 58.1* | 0.9 | 40.1* | 37.9 | 19.2 | 24.9 | / | 39.6*
SMILES | tim23-1 inh | MPTP block | tim10-1 inh | TIM10 inh | Mdm2-MdmX inh | tim10-1 conf | TIM10 conf | tim23-1 conf
Cc1nc2ccc(NS(=O)(=O)c3ccccc3Cl)cc2s1 | 32.4 | 0.7 | 26.0 | 13.3 | 16.2 | / | / | /
O=C(N/C(=C\c1ccc([N+](=O)[O-])cc1)C(=O)N1CCCCC1)c1ccccc1 | 21.7 | -1.0 | 27.7 | 0.8 | -4.0 | / | / | /
CC1CCc2[nH]c3ccc(C(=O)N4CCCC(C(F)(F)F)C4)cc3c2C1 (stereo unspecified) | 67.7* | -0.3 | 41.8* | 24.8 | 15.2 | 30.2 | / | 54.6*
Cc1c(/C=C/C(=O)c2ccc(Cl)s2)cnn1C | 57.9* | 0.2 | 44.6* | 48.5* | -105.2 | 35.8* | 36.6* | 46.7*
O=C(Nc1ccc(N2CCCC2)c(Cl)c1)c1cccnc1 | 26.6 | -2.6 | 21.8 | 14.2 | -6.3 | / | / | /
CCCC(=O)Nc1ccc(Sc2ccc([N+](=O)[O-])cc2)cc1 | 51.3* | 7.9 | 42.5* | 54.5* | 47.3 | 25.2 | 41.2* | 43.0*
COc1ccc(C(O)c2nc(-c3cc(F)cc(Cl)c3)cs2)cc1 (stereo unspecified) | / | 2.1 | / | / | / | / | / | /
CC(=NC1CC1)c1c(-c2ccccc2)[nH]n(-c2nc3ccccc3s2)c1=O | 53.0* | -0.4 | 53.1* | 64.1* | -3.4 | 55.6* | 49.0* | 52.5*
Brc1ccc(-c2nc(N/N=C/c3cccnc3)c3ccccc3n2)cc1 | 80.5* | 3.1 | 82.0* | 67.4* | -26.7 | 6.3 | 55.5* | 85.9*
COc1ccc(/C=N/Nc2nonc2N)cc1 | -1.5 | -0.4 | -3.2 | 4.6 | -7.6 | / | / | /
O=C(NC(=S)Nc1ccccc1N1CCOCC1)c1cccs1 | 59.1* | -0.5 | 52.4* | 56.9* | 6.3 | 35.8* | 38.1* | 59.7*
Cc1cccnc1C1=NOC(Cc2ccccc2)C(=O)N1Cc1ccc2c(c1)OCO2 (stereo unspecified) | / | -2.3 | / | / | / | / | / | /
O=C(NNC(=S)NC(=O)c1ccccc1[N+](=O)[O-])c1ccccc1 | 13.5 | 1.1 | 9.4 | 16.7 | 9.0 | / | / | /
O=CN1N=C(c2ccccc2)CC1c1ccc(Cl)cc1 (stereo unspecified) | 35.5 | 6.1 | 4.5 | 4.6 | -19.0 | / | / | /
N/C(=N\OC(=O)/C=C/c1ccccc1)c1ccccc1 | 76.6* | -2.2 | 42.8* | 45.0* | -39.0 | 52.7* | 63.0* | 73.0*
Nc1ncnc2c1ncn2[C@@H]1O[C@H](COP(=O)(O)OP(=O)(O)OP(=O)(O)O)[C@@H](O)[C@H]1O | 83.9* | 0.2 | 84.1* | 69.8* | 11.2 | 80.2* | 68.4* | 87.0*
Cc1cc(C)n(CCc2nc(-c3ccc(C)o3)cs2)n1 | 14.2 | 1.4 | 30.0 | 7.3 | -32.1 | / | / | /
N#Cc1c(N2CCCC2)nc(N)c2c(N)nc(N3CCCC3)cc12 | 80.9* | -7.1 | 59.8* | 43.0* | 21.9 | 54.2* | 30.9* | 88.8*
